In PubChem BioAssay (NCI):
Values joined by “and” are separate entries in the source; they are usually repeats but may differ in a detail not shown here. Equal values may be shown once. Compounds without any hit were thinned out: in the full panel of roughly 83,000, 20% have a hit.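 The test compound was applied at a single concentration to cells in 96-well plates for 48 hours, and percent growth was recorded.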 Unmarked numbers belong to inactive results. Active and inactive are the calls of the source. Rule for the calls: active = growth percent below 10; inactive = the rest.

Tested on: MDA-MB-468 breast
Experiment: NCI-60 one-dose screen, 48 h (100 = growth as untreated, 0 = no growth, -100 = all killed)
Settings: 10 µM unless noted

Row | Compound | growth
1 | COc1cc(Nc2ncccc2/C=C/C(=O)c2cc(OC)c(OC)c(OC)c2)cc(OC)c1OC | -2.82% (active)
2 | CC1=C(C(=O)Nc2ccc(F)cc2)C(c2ccccc2)C2=C(CC(C)(C)CC2=O)N1 (stereo not given) | 67.7%
3 | CC1(C)CC[C@]2(CO)CC[C@]3(C)C(=CC[C@@H]4[C@@]5(C)CCNCC(C)(C)[C@@H]5CC[C@]43C)[C@@H]2C1 | -33.1% (active)
4 | C=C(C)[C@@H]1CC[C@]2(C(=O)N3CCOCC3)CC[C@]3(C)[C@H](CC[C@@H]4[C@@]5(C)C/C(=C/c6ccncc6)C(=O)C(C)(C)[C@@H]5CC[C@]43C)[C@@H]12 | 21.4%
5 | COc1ccc(C(=O)c2cc(C)c(OC)c(C)c2)c(OC)c1N(C(=O)C(Cl)Cl)C(=O)C(Cl)Cl | 21.6%
6 | CCC(OC(=O)CC(C)C)c1ccccc1 (stereo not given) | 99.3%
7 | Fc1ccccc1-c1cnn2cc(-c3ccccc3)cnc12 | 124%
8 | COc1cc2c(cc1-c1c(C)noc1C)ncc1nc(C3CCCCC3)n([C@H](C)COC(F)F)c12 | 38.5%
9 | CC(=O)c1c[nH]c2ccc(-c3ccnc(Nc4ccc(NC(=O)C5CCCC5)c(CN5CCOCC5)c4)n3)cc12 | -53.9% (active)
10 | CN(C)c1ccc(C(=C2C=CC(=[N+](C)C)C=C2)c2ccc(N(C)C)cc2)cc1 (tested in a mixture with another compound) | -95% (active)
11 | COc1cc(NCCN=C(N)NC(N)=NC(C)C)c2ncccc2c1 | -46.5% (active)
12 | COc1cc(NC(=O)CSc2nc3ccccc3c(=O)n2CCc2ccccc2)cc(OC)c1OC | 29.9%
13 | Cc1c2cnccc2c(C)c2c1c1cc(CO)ccc1n2C | -65.7% (active)
14 | Cn1ncc2ncc(-c3ccc4ncc(C#N)c(N5CCc6cc(F)c(Cl)cc65)c4c3)cc21 | 8.25% (active)
15 | O=[N+]([O-])c1cccc(C2CC(c3ccccc3)=Nc3ccccc3S2)c1 (stereo not given) | 86.4%
16 | CC(=O)/C(C)=N\OC(=O)Nc1ccccc1 | 114%
17 | CC1(C)C(=O)/C(=C\c2cccnc2)C[C@]2(C)[C@H]3CC[C@@H]4[C@H]5[C@H](C(=O)/C=C/c6cccnc6)CC[C@]5(C(=O)O)CC[C@@]4(C)[C@]3(C)CC[C@@H]12 | -46.4% [100 µM] (active)
18 | Clc1ccc(Cc2nc3ccccc3s2)cc1 | 104%
19 | CN(C)c1ccc(C(Cc2ccc3ccccc3n2)Cc2ccc3ccccc3n2)cc1 | 32.6% and 77%
20 | CCN(CC)CCOC(=O)C(c1ccccc1)(c1ccccc1)C(C)C | 80%

Row | Compound | growth
21 | CCCCCCCCc1cc(Cl)c(O)c(Cl)c1 | 119%
22 | O=c1oc2c(Br)cc(Br)cc2cc1-c1cc(-c2ccc(-c3cc(-c4cc5cc(Br)cc(Br)c5oc4=O)nc(-c4cc5cc(Br)cc(Br)c5oc4=O)c3)cc2)cc(-c2cc3cc(Br)cc(Br)c3oc2=O)n1 | 117%
23 | C=C[C@@H]1C[C@H](O)Cc2c(C)cc(C)cc2N1 | 91.9%
24 | CON=C1C[C@]2(C[C@@H]3C[C@@H](C/C=C(\C)C[C@@H](C)/C=C/C=C4\CO[C@@H]5[C@H](O)C(C)=C[C@@H](C(=O)O3)[C@]45O)O2)O[C@H](/C(C)=C/C(C)C)[C@H]1C | 49%
25 | COc1ccc(-c2nnc(COc3ccc(NC(=O)Nc4ccccc4)cc3F)o2)cc1 | 86.9%
26 | O=C(NCCCNC(=O)OCc1ccc2cccc(O)c2n1)OCc1ccc2cccc(O)c2n1 | 11.3%
27 | Cc1ccc(-c2nnc(SCc3nc(N)nc(Nc4ccccc4F)n3)n2-c2ccccc2)cc1 | 86.5%
28 | O[C@H]1CO[C@H]2[C@@H]1OC[C@@H]2Oc1ccc(Nc2nc(Nc3ccc(F)c(Cl)c3)ncc2F)cc1Cl | 97.6%
29 | O=c1[nH]ccc2nc(N3CCC(O)CC3)nc(Nc3ccc(N4CCOCC4)cc3)c12 | 159%
30 | O=C(O)c1ccc(OCc2ccccc2)cc1 | 104%
31 | CN1CCN(c2nc3scc(-c4ccccc4)c3c(=O)[nH]2)CC1 | 98.1%
32 | CN(C)c1ccc(/C=C/c2ccnc3ccccc23)cc1N | 5.88% (active)
33 | O=C(CCCCCCCCC(=O)Nc1cccc(C2=NCCN2)c1)Nc1cccc(C2=NCCN2)c1 | 118%
34 | CCCCCCNC(=O)Oc1ccc(/C(=C(/C)c2ccc(Cl)cc2)c2ccc(OCCN3CCCC3)cc2)cc1 | 62.6%
35 | CCC1(C2CCCC2)NC(=O)NC1=O (stereo not given) | 101%
36 | COc1ccccc1/C=C1\COc2ccc(-c3ccccc3)cc2C1=O | 3.14% (active)
37 | COc1ccc(OC)c(/C=C2\COc3ccc(O)c(O)c3C2=O)c1 | 16.6%
38 | O=C(N=Nc1c(O)[nH]c2ccc(Br)cc12)c1cc(-c2ccccc2)on1 | 109%
39 | O=[N+]([O-])c1c(S(=O)(=O)O)cc2cc(S(=O)(=O)O)ccc2c1[N+](=O)[O-] | 111%
40 | CC1CCCN(CCCCOc2ccc(-c3ccc(C#N)cc3)cc2)C1 (stereo not given) | 87.6%
